Growth data for seven compounds are collected here from PubChem BioAssay (NCI).

The panel holds about 83,000 compounds, 20% with a hit somewhere; the sample as a whole holds those more often.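 Plates (96-well) were seeded with cells, treated with compound at one concentration, and incubated for 48 hours before percent growth was determined.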 Unmarked numbers belong to inactive results. Activity calls are given as the source filed them. The calls were made as follows: active = growth percent below 10; inactive = the rest.

Some test systems named below: DU-145 prostate; MALME-3M melanoma; MDA-MB-231 breast; RXF 393 renal; SF-268 CNS; SF-295 CNS; SF-539 CNS; UACC-257 melanoma; M14 melanoma; HCT-15 colon; HT29 colon; SNB-75 CNS; SNB-19 CNS; PC-3 prostate; SK-MEL-5 melanoma; UACC-62 melanoma; LOX IMVI melanoma; SK-MEL-28 melanoma; U251 CNS.
What all share (experiment): NCI-60 one-dose screen, 48 h (100 = growth as untreated, 0 = no growth, -100 = all killed)
Holding throughout (conditions): 10 µM unless noted

On to `CCNC(=O)c1ccc2c(c1)nc(-c1ccc(Cl)cc1)n2-c1cc(C(C)(C)C)[nH]n1`, for which the growth with DU-145 prostate was 71.4%; in the assay with MALME-3M melanoma, 34.9%; with MDA-MB-231 breast it was 64.3%; in the assay on RXF 393 renal, 36.2%; with SF-268 CNS it was 51.6%; in the assay on SF-295 CNS it was 16.4%. The growth with SF-539 CNS was 32.6%; with UACC-257 melanoma, 79.1%; in the assay on M14 melanoma, 18.1%; in the assay with HCT-15 colon, 45.2%; with HT29 colon, 26%; with SNB-75 CNS, 34.2%. Further, the growth was 60.5% in the assay with SNB-19 CNS; 44% in the assay on PC-3 prostate; 11.5% with SK-MEL-5 melanoma; 38.6% with UACC-62 melanoma; 33.1% with LOX IMVI melanoma; 41.6% in the assay with SK-MEL-28 melanoma.

In the case of `O=P(O)(O)C(O)(Cc1cccnc1)P(=O)(O)O`, the growth was 113% in the assay on MALME-3M melanoma; 94.1% with MDA-MB-231 breast; 101% in the assay with RXF 393 renal; 104% in the assay on SF-268 CNS; 111% in the assay on SF-295 CNS; 101% with SF-539 CNS. The growth in the assay with UACC-257 melanoma is 99.4%; in the assay with M14 melanoma, 99.6%; with HCT-15 colon, 90.3%; in the assay on HT29 colon, 106%; with SNB-75 CNS it was 88%; in the assay on SNB-19 CNS it was 107%. The growth in the assay on U251 CNS is 81.6%; in the assay with PC-3 prostate it was 95.9%; in the assay on SK-MEL-5 melanoma, 103%; in the assay with UACC-62 melanoma it was 99.2%; in the assay with LOX IMVI melanoma it was 86.1%; with SK-MEL-28 melanoma it was 103%.

As for `c1ccc2c(N=NSc3ncnc4nc[nH]c34)c3ccccc3nc2c1`, the growth in the assay on DU-145 prostate was 8.43% (active); in the assay with MALME-3M melanoma it was -17.9% (active); in the assay on MDA-MB-231 breast, 5.25% (active); with RXF 393 renal, -20.8% (active); with SF-268 CNS, 3.15% (active); with SF-295 CNS, 20.1%. For the same compound, the growth with SF-539 CNS is 5.02% (active); with UACC-257 melanoma, -13.9% (active); with M14 melanoma it was -25.4% (active); with HCT-15 colon, -7.02% (active); with HT29 colon, 0.967% (active); in the assay with SNB-75 CNS it was 2.72% (active). The growth in the assay with SNB-19 CNS was 12.3%; in the assay with PC-3 prostate, -1.78% (active); in the assay with SK-MEL-5 melanoma, -59.4% (active); in the assay on UACC-62 melanoma, -38.7% (active); in the assay on LOX IMVI melanoma it was -46.6% (active); in the assay on SK-MEL-28 melanoma, -37.6% (active).

As to `COc1ccccc1CNCCCN1C(=O)c2ccc3c4c(ccc(c24)C1=O)C(=O)N(CCCOCCCCOCCCN)C3=O`, the growth in the assay on DU-145 prostate was -74% (active); with MALME-3M melanoma, -93.1% (active); in the assay on MDA-MB-231 breast, -4.84% (active); with RXF 393 renal, -42.6% (active); with SF-268 CNS, -21.5% (active); with SF-295 CNS it was -9.19% (active). Moreover, the growth in the assay with SF-539 CNS was -34.9% (active); in the assay with UACC-257 melanoma, -91.7% (active); in the assay with M14 melanoma, -85.4% (active); in the assay on HCT-15 colon, -52.7% (active); in the assay with HT29 colon, -55% (active); in the assay with SNB-75 CNS, -5.57% (active). Besides, the growth with SNB-19 CNS is -11.1% (active); in the assay with U251 CNS it was -48.6% (active); in the assay on PC-3 prostate, 3.91% (active); with SK-MEL-5 melanoma, -98.7% (active); in the assay on UACC-62 melanoma, -79.8% (active); in the assay with LOX IMVI melanoma it was -34.3% (active). Also, the growth with SK-MEL-28 melanoma was -4.3% (active).

In the case of `O=C(CCCN1CCC(O)(c2ccc(Br)cc2)CC1)c1ccc(F)cc1`, the growth in the assay on MALME-3M melanoma was 86.8%; in the assay with MDA-MB-231 breast, 40.7%; in the assay with RXF 393 renal, 49.8%; in the assay with SF-268 CNS, 83.4%; in the assay with SF-295 CNS, 54.7%; in the assay on SF-539 CNS, 77.8%. For the same compound, the growth is -21.9% (active) with UACC-257 melanoma; 18.6% in the assay on M14 melanoma; 49.8% in the assay on HCT-15 colon; 22.1% in the assay on HT29 colon; 67.7% with SNB-75 CNS; 78.4% in the assay with SNB-19 CNS. Also, the growth was 64.4% in the assay on U251 CNS; 69.7% in the assay with PC-3 prostate; -1.83% (active) with SK-MEL-5 melanoma; 43.6% with UACC-62 melanoma; 53.7% in the assay on LOX IMVI melanoma; 74.6% with SK-MEL-28 melanoma.

Turning to `COc1cc(C2C(C#N)=C(N)Oc3cc4c(cc32)OCO4)cc2c1OCO2` (stereo unspecified), the growth is 6.37% (active) in the assay on DU-145 prostate; 52.6% with MALME-3M melanoma; 36.5% in the assay with MDA-MB-231 breast; -12.1% (active) with RXF 393 renal; 40.3% in the assay on SF-268 CNS; 9.43% (active) with SF-295 CNS. Besides, the growth was 2.43% (active) in the assay with SF-539 CNS; 66.4% in the assay with UACC-257 melanoma; -2.77% (active) in the assay with M14 melanoma; 21.5% in the assay on HCT-15 colon; 9.21% (active) with HT29 colon; -9.64% (active) in the assay with SNB-75 CNS. Further, the growth in the assay with SNB-19 CNS is 45.7%; in the assay on U251 CNS it was 28.4%; with PC-3 prostate it was 27.9%; in the assay with SK-MEL-5 melanoma it was 19.8%; with UACC-62 melanoma, 30.7%; in the assay on LOX IMVI melanoma, 38.3%. In addition, the growth with SK-MEL-28 melanoma is 41.7%.

On to `O=C(Nc1cccc(-n2ccc3c(NC(=O)c4ccccc4)nccc32)c1)c1ccc(Cl)c(Cl)c1`, for which the growth in the assay with DU-145 prostate was -73.3% (active); with MALME-3M melanoma, -56% (active); in the assay on MDA-MB-231 breast, -53.9% (active); in the assay with RXF 393 renal, -92.7% (active); with SF-268 CNS it was -55% (active); with SF-295 CNS, -69.8% (active). The growth in the assay with SF-539 CNS was -71.2% (active); in the assay with M14 melanoma, -83.4% (active); in the assay on HCT-15 colon it was -62% (active); in the assay with SNB-75 CNS, 2.32% (active); in the assay on SNB-19 CNS it was -40.3% (active); in the assay on PC-3 prostate, -60.5% (active). Also, the growth in the assay with SK-MEL-5 melanoma was -100% (active); in the assay with UACC-62 melanoma, -61.3% (active); in the assay with LOX IMVI melanoma, -84.4% (active); in the assay with SK-MEL-28 melanoma it was -60.4% (active).
